The target in experiment [1] is Glutathione peroxidase 1 (Homo sapiens) (UniProt P07203). In words: Primary qHTS Assay for Inhibitors of Recombinant Selenoprotein Glutathione Peroxidase 1 (GPX1) (AID 1845191). Note: nearly all actives have a fitted effect of over 65% in size. Note: potency is the fitted concentration of half-maximal effect. In outline:
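GR-coupled readout: NADPH consumption tracked by fluorescence, ex 340/em 450 nm, at t=0 and after 15 min at RT. Final mix 10 nM GPX1, 1 mM GSH, 0.5 mM CHP, 0.5 mM NADPH, 100 nM GR, 0.01% BSA, following 30 min enzyme–compound preincubation.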
In general terms: Quantitative high-throughput screening tests each substance at several concentrations.

Experiment [2] is described as follows: Primary fluorescence-based thiol-reactive (MSTI) qHTS assay for identification of artifact compounds. (AID 1845221).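 Note: series mostly up to about 54 µM; thiol-reactive compounds lower the probe fluorescence signal; nearly all actives have a fitted effect of over 65% in size.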 In outline:
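qHTS titration of compound; 4 uM MSTI, PBS pH 7.4, 2% DMSO; 1 h RT, dark; fluorescence 525/598 nm; normalized to Acetyl-MSTI and MSTI; 4-parameter Hill fit.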

For experiment [3], the system named is Nanoluciferase (engineered Oplophorus gracilirostris luciferase). In words: Primary Nanoluciferase (NLuc) qHTS assay for identification of artifact compounds. (AID 1845222).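 Note: NLuc secreted into diluted conditioned medium of S16 cells; series mostly up to about 54 µM.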 In a few lines:
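S16 cell supernatant NLuc, 1:55; cpds qHTS; 15 min RT dark; Nano-Glo substrate 1:100, 5 min; luminescence; Hill fit of % inhibition.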

Experiment [4] can be described thus: Primary redox qHTS assay for identification of artifact compounds. (AID 1845223). In outline:
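Redox-cycling detection via DTT (250 uM final) oxidation coupled to Amplex Red (25 uM)/HRP (250 mU/mL) in HBSS. 15 min preincubation plus 30 min after DTT, room temperature. Ex/Em 525/598 nm; 4-parameter Hill fit against DMSO and 10 uM DA3003.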

Experiment [5] is described as follows: Quantitative High-Throughput drug screen in 47 multiple myeloma cell lines against the NCATS MIPE library collection: FR4_PLB cell viability assay (AID 1918924; note: nearly all actives have a fitted effect of over 35% in size; note: potency is the fitted concentration of half-maximal effect). In a few lines: (§1)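 We plated 500 myeloma cells per well, pinned in MIPE 4.0 compounds, and incubated for 48 hours at 37C. ATP was then quantified with CellTiter-Glo, with DMSO and media-only wells defining 100% and 0%.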

Experiment [6] can be described thus: Quantitative High-Throughput drug screen in 47 multiple myeloma cell lines against the NCATS MIPE library collection: Delta47_JCRB cell viability assay (AID 1918925; note: nearly all actives have a fitted effect of over 45% in size; note: potency is the fitted concentration of half-maximal effect). In a few lines:
(§2)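 Luminescent ATP measurement with CellTiter-Glo gives viability, scaled between DMSO-only wells (100%) and media-only wells (0%). Cells, 500 per well, faced library compounds for 48 hours at 37C.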

The nature of experiment [7]: Quantitative High-Throughput drug screen in 47 multiple myeloma cell lines against the NCATS MIPE library collection: EJM_DSMZ cell viability assay (AID 1918926; note: nearly all actives have a fitted effect of over 30% in size; note: potency is the fitted concentration of half-maximal effect). In a few lines:
as §2

Experiment [8] is described as follows: Quantitative High-Throughput drug screen in 47 multiple myeloma cell lines against the NCATS MIPE library collection: AMO1_DSMZ cell viability assay (AID 1918927; note: nearly all actives have a fitted effect of over 30% in size; note: potency is the fitted concentration of half-maximal effect). In outline:
as §2

Experiment [9] in a line: Quantitative High-Throughput drug screen in 47 multiple myeloma cell lines against the NCATS MIPE library collection: ARP1_JJKsccF8 cell viability assay (AID 1918928; note: nearly all actives have a fitted effect of over 40% in size; note: potency is the fitted concentration of half-maximal effect). In outline: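 Cell viability inhibition in this qHTS is measured via ATP content (CellTiter-Glo) after 48 h drug exposure at 37 °C. Wells hold 500 cells; DMSO-treated wells define 100% and medium-only wells 0%.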

The nature of experiment [10]: Quantitative High-Throughput drug screen in 47 multiple myeloma cell lines against the NCATS MIPE library collection: ARD_JJKsccE7 cell viability assay (AID 1918929; note: potency is the fitted concentration of half-maximal effect). In a few lines:
as §2

Experiment [11] in a line: Quantitative High-Throughput drug screen in 47 multiple myeloma cell lines against the NCATS MIPE library collection: Karpas620_DSMZ cell viability assay (AID 1918959). Note: nearly all actives have a fitted effect of over 30% in size. Note: potency is the fitted concentration of half-maximal effect. In outline:
as §1

The target in experiment [12] is Luciferin 4-monooxygenase (Photinus pyralis) (UniProt P08659). The experiment is described as follows: Primary firefly luciferase (FLuc) qHTS assay for identification of artifact compounds. (AID 1845220). Note: nearly all actives have a fitted effect of over 60% in size. In a few lines:
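Enzymatic FLuc inhibition assay: compounds pre-exposed to luciferin/ATP (10 uM each) for 15 min, then purified P. pyralis enzyme at 10 nM added. Read-out: luminescence at 5 min.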

In experiment [13] the target is Phospholipid hydroperoxide glutathione peroxidase GPX4 (Homo sapiens) (UniProt P36969). In words: Primary qHTS Assay for Inhibitors of Recombinant Selenoprotein Glutathione Peroxidase 4 (GPX4) (AID 1845192). Note: nearly all actives have a fitted effect of over 65% in size. Note: potency is the fitted concentration of half-maximal effect. In a few lines: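 Steps: GPX4 plus compound, 30 min RT; add GR/GSH/NADPH master mix; start with cumene hydroperoxide; read 340/450 nm fluorescence at 0 and 15 min. Finals were 200 nM GPX4, 1 mM GSH, 0.5 mM CHP, 0.5 mM NADPH, 100 nM GR.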

Results on 20 compounds are retold here after PubChem BioAssay (NCATS).

Each structure is given as a SMILES string. Where “and” joins values, the source holds several entries; their conditions need not be identical. Identical values can stand only once. Inconclusive results are not listed. The source holds several records for some structures; these can differ, active in one and inactive in another. Calls of active or inactive are those of the source. Calls come from the whole dose curve; as a rule, active = well fitted curve in the direction sought with a large enough effect; inconclusive = small, poorly fitted or top-dose-only effect, or another doubt; inactive = no such curve, though single readings can be large; an effect the other way counts as inactive or inconclusive.

Phospholipid hydroperoxide glutathione peroxidase GPX4 (Homo sapiens), sequence (P36969 whole entry, looked up): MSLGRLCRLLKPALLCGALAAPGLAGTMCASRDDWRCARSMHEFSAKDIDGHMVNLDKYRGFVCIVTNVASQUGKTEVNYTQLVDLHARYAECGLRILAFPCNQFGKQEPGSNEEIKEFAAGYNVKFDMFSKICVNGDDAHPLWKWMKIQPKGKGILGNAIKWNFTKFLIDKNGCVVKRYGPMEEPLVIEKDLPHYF
Glutathione peroxidase 1 (Homo sapiens), sequence (P07203 whole entry, looked up): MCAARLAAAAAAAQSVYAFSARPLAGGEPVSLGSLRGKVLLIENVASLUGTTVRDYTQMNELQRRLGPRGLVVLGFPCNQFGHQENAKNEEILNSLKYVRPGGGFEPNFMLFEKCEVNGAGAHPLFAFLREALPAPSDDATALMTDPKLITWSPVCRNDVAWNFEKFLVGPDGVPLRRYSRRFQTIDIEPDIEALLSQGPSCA

As for `COc1cccc2nc(-c3cccs3)nc(NN3C(=O)C=C(C)C3=O)c12`, the Potency entry in [1], in experiment [2], in experiment [3] and in [4] was “inactive” in each case. Further, the Potency in [5] was 1.87 µM (active); in experiment [6] it was 0.0743 µM (active); in experiment [7], 0.296 µM (active); in [8], 0.0935 µM (active); in experiment [9], 0.0418 µM (active); in [10], 1.66 µM (active). Moreover, in experiment [11], the Potency is 0.743 µM (active).

With `O=C(O)Cn1nnc(-c2cc(N3CCC(Oc4cc(F)ccc4Br)CC3)no2)n1`, the Potency entry in experiment [1], in experiment [12], in experiment [2], in [3], in experiment [4] and in [5] was “inactive” in each case. Moreover, the Potency result in experiment [6], in experiment [7], in experiment [9] and in experiment [11] was “inactive” each time.

For the compound `O=C1CCC[C@@H]2[C@H]3CCC[N+]4([O-])CCC[C@@H](CN12)[C@@H]34` (stereo not given in full), the Potency result in [13], in [12], in experiment [2], in experiment [3], in experiment [4] and in experiment [5] was “inactive” each time. The Potency entry in [6], in [8], in experiment [9], in experiment [10] and in experiment [11] was “inactive” in each case.

Take `Clc1cccc(-n2nnnc2NCc2ccccc2Oc2ccccn2)c1Cl`: the Potency entry in experiment [13], in experiment [12], in [2], in experiment [3], in experiment [4] and in [5] was “inactive” each time. Moreover, the Potency entry in experiment [7] was “inactive”.

As for `CC[C@H](CO)Nc1nc(NCc2ccccc2)c2ncn(C(C)C)c2n1`, the Potency result in experiment [1], in experiment [13] and in experiment [11] was “inactive” in each case. In addition, the Potency in experiment [6] is 16.6 µM (active); in experiment [7] it was 26.4 µM (active); in experiment [8], 9.35 µM (active).

Take `C[C@@]12O[C@@H](C[C@]1(O)CO)n1c3ccccc3c3c4c(c5c6ccccc6n2c5c31)CNC4=O`: in experiment [1], the Potency entry was “inactive”. Moreover, the Potency in experiment [5] is 6.62 µM (active); in experiment [6], 0.418 µM (active); in experiment [7] it was 2.96 µM (active); in [9], 0.662 µM (active).

As to `CCOc1ccccc1OCCNC(C)Cc1ccc(OC)c(S(N)(=O)=O)c1` (stereo not given), the Potency entry in experiment [13], in experiment [12], in experiment [2], in experiment [3], in experiment [4] and in [5] was “inactive” each time. The Potency entry in experiment [6], in experiment [7], in experiment [9] and in [10] was “inactive” each time.

On to `Cc1ccc(S(=O)(=O)Nc2cc(Cl)ccc2C(=O)Nc2nc(-c3ccccc3)cs2)cc1`, for which the Potency entry in experiment [1] is “inactive”. Besides, the Potency in experiment [5] is 20.9 µM (active); in [6], 4.69 µM (active); in experiment [8], 9.35 µM (active); in [9], 20.9 µM (active); in [10], 7.43 µM (active).

Regarding `CN[C@H]1CCc2cc(OC)c(OC)c(OC)c2-c2ccc(OC)c(=O)cc21`, the Potency result in [1], in [13], in experiment [5] and in experiment [11] was “inactive” in each case. Moreover, the Potency is 0.001 µM (active) in experiment [6] and 0.0015 µM (active) in [9].

Take `Cc1nc2ccc(CN(C)c3ccc(C(=O)N[C@@H](CCC(=O)O)C(=O)O)s3)cc2c(=O)[nH]1`: the Potency in [1] is 25.5 µM (active) and inactive and 22.7 µM (active); in experiment [8] it was 0.0662 µM (active); in experiment [9], 0.0209 µM (active). The Potency result in [13] and in experiment [7] was “inactive” each time.

With `COc1ccc(CC2SC(=O)NC2=O)cc1C(=O)NCc1ccc(C(F)(F)F)cc1` (stereo not given), the Potency result in experiment [1], in experiment [5], in experiment [6], in experiment [8] and in experiment [9] was “inactive” throughout.

In the case of `CC(=O)OCC(=O)[C@@]1(O)[C@H](C)C[C@H]2[C@@H]3C=C(C)C4=Cc5c(cnn5-c5ccccc5)C[C@]4(C)[C@@H]3[C@@H](O)C[C@@]21C`, the Potency entry in [1] and in experiment [13] was “inactive” in each case. The Potency in experiment [5] is 14.8 µM (active); in experiment [6] it was 5.9 µM (active); in [9], 4.69 µM (active); in experiment [11], 8.33 µM (active).

Regarding `Cn1c2cc(S(C)=O)sc2c2cnn(Cc3cccc(N)c3)c(=O)c21` (stereo not given), the Potency entry in experiment [1], in [13], in experiment [5], in experiment [8], in experiment [9] and in experiment [10] was “inactive” each time. For the same compound, the Potency result in experiment [11] is “inactive”.

For the compound `CC(C)(C)c1cc(C(C)(C)C)c(NC(=O)c2c[nH]c3ccccc3c2=O)cc1O`, the Potency entry in experiment [1], in experiment [6], in [7], in experiment [8], in experiment [10] and in [11] was “inactive” in each case. Moreover, the Potency in experiment [13] is 17.8 µM (active).

Regarding `C[C@@H]1CN(CC(=O)Nc2ccc3c(c2)Cc2cccc(-c4cc(=O)cc(N5CCOCC5)o4)c2S3)C[C@H](C)O1`, the Potency entry in experiment [1] was “inactive”. Moreover, the Potency in [5] was 16.6 µM (active); in [6], 2.64 µM (active); in experiment [8], 5.26 µM (active); in [9] it was 9.35 µM (active); in [10], 18.7 µM (active).

Consider `Cn1c2ccccc2c2c3c(c4c5ccccc5n(CCC#N)c4c21)CNC3=O`, for which the Potency entry in experiment [1], in experiment [12], in [3] and in experiment [4] was “inactive” each time. Moreover, the Potency in experiment [5] is 4.69 µM (active); in experiment [6], 1.48 µM (active); in experiment [7] it was 2.96 µM (active); in experiment [8] it was 0.935 µM (active); in experiment [9], 7.43 µM (active); in [10], 2.35 µM (active).

With `O=C(O)c1ccc2cc(-c3ccc(O)c(C45CC6CC(CC(C6)C4)C5)c3)ccc2c1`, the Potency entry in [1] is “inactive”. Moreover, the Potency was 23.5 µM (active) in [5]; 5.9 µM (active) in [6]; 1.32 µM (active) in experiment [8]; 5.9 µM (active) in experiment [9]; 5.26 µM (active) in experiment [10].

`CC(C)c1ccccc1Cc1cc(C(=O)Nc2ccc(S(=O)(=O)c3ccccc3C(C)(C)C)cc2)c(O)c(O)c1O`: the Potency result in experiment [1], in experiment [8], in experiment [10] and in experiment [11] was “inactive” each time. Moreover, the Potency in [5] is 9.35 µM (active); in [6] it was 7.43 µM (active); in experiment [9], 14.8 µM (active).

`COc1ccc(-c2cc3c(C)nc(N)nc3n(C3CCC(OCCO)CC3)c2=O)cn1` (stereo not given): the Potency in experiment [1] is 5.78 µM (active) and 16.1 µM (active); in experiment [5] it was 0.0332 µM (active); in experiment [6], 0.0118 µM (active); in experiment [7], 0.132 µM (active); in experiment [8], 0.0418 µM (active); in experiment [9], 0.0209 µM (active). Also, the results for the Potency in [10] and in experiment [11] were 0.187 µM (active) and 0.132 µM (active), respectively. In addition, the Potency entry in experiment [12], in [2], in [3] and in [4] was “inactive” throughout.

For the compound `CN(C)CC=CC(=O)Nc1cc2c(Nc3ccc(F)c(Cl)c3)ncnc2cc1O[C@H]1CCOC1`, the Potency in experiment [5] is 14.8 µM (active); in experiment [6] it was 3.72 µM (active); in experiment [7] it was 16.6 µM (active); in experiment [8], 0.935 µM (active); in experiment [9], 18.7 µM (active); in experiment [10] it was 5.26 µM (active). In addition, the Potency in experiment [11] is 2.64 µM (active).
